About 7,700 (2.3%) of roughly 330,000 compounds were called active. Inconclusive results (about 26%) are left out. The entries come from a sample that favours actives as a whole. A number with no mark means an inactive call. The call rests on the fitted dose curve; in most records, active means well fitted inhibition curve with a large enough effect; inconclusive means small, poorly fitted or top-dose-only effect, or effect the other way; inactive means flat fitted curve, though single readings scatter.
Experiment: qHTS screen for small molecules that inhibit ELG1-dependent DNA repair in human embryonic kidney (HEK293T) cells expressing luciferase-tagged ELG1; further: nearly all actives have a fitted effect of over 55% in size
Conditions: HEK293T ELG1-luciferase reporter, luminescence, 16 h, DNA damage induced by 5-fluorouridine; series mostly up to 46.1 µM; activity change, negative = inhibition: at the top concentration
Source text: NIH Molecular Libraries Probe Production Network [MLPCN] NIH Chemical Genomics Center [NCGC] MLPCN Grant: 1 R03 MH092164-01 Assay Provider: Kyungjae Myung, NHGRI, NIH Keywords: MLPCN, qHTS, NCGC, genotoxicity, cancer Assay Overview: Cancer cells divide rapidly compared to normal cells in the body. During cell division, cancer cells need to duplicate their genome by DNA replication. The failure of genome duplication leads to cancer cells' death. Therefore, inhibitors of DNA replication could specifically kill cancer cells. Based on this concept, many chemotherapeutic agents were developed and have been used to treat cancer patients. However, there are a limited number of agents available in the clinical setting, and some of those that do exist have low efficacy and severe side effects. Therefore, if we can find the compounds that effectively block DNA replication either by directly damaging DNA or by inhibiting other cellular mechanisms, the options for cancer treatment will be broadened. With this in mind, we developed a quantitative high-throughput ELG1-luciferase reporter gene assay. Small molecules that specifically block ELG1 function in response to DNA damage can be identified by monitoring the suppression of luciferase activity. Since ELG1 defines a pathway for repairing DNA damage, agents blocking ELG1 function can be used to sensitize cancer cells to chemotherapeutic agents whose mechanism of action involves the induction of DNA damage.
Assay Protocol Summary: For genotoxicity screening, 2,000 cells in 4 uL/well were dispensed into white, solid-bottom 1536-well plates using a solenoid-based dispenser. Following transfer of 1 uL 5-Fluorouridine and 23 nL compound or DMSO vehicle by a pin tool, the plates were incubated 16 hr at 37 °C and 5% CO2. 5 ul ONE-Glo (Promega) was then added to each plate and following a 30 min incubation at room temperature, luciferase activity was quantified on a ViewLux CCD-based plate reader.
On the % scale 0 is the no-effect control and ±100 the full control effect; potency means the concentration at half of the fitted maximal effect.

SMILES	Potency	activity change, negative = inhibition
Cc1ccc(NC(=O)C2CCN(S(=O)(=O)c3ccc4c(c3)NC(=O)CO4)CC2)cc1C	–	-9.24%
Cc1[nH]c2ccccc2c1C(=O)C(C)Sc1nnc(C2CC2)o1 (configuration not stated)	–	8.65%
CCN(C(=O)COC(=O)/C=C/c1nc2ccccc2s1)C1CCS(=O)(=O)C1 (configuration not stated)	9.2 µM (active)	–
O=C1c2cccnc2C(Nc2ccc(S(=O)(=O)N3CCCCCC3)cc2)N1Cc1ccccc1 (configuration not stated)	8.2 µM (active)	–
CCOc1ccc(-n2c(SCC(=O)Nc3cc(C(=O)O)ccc3Cl)nc3ccccc3c2=O)cc1	–	8.71%
Nn1c(SCC(=O)NC2CCCc3ccccc32)nnc1C1CC1 (configuration not stated)	–	10.4%
Cc1cccc(N(Cc2ccccc2)C(=O)c2cc(S(=O)(=O)N3CCOCC3)ccc2F)c1	–	-24.2%
COc1ccccc1NC(=O)C1=C(C)NC(=O)NC1c1ccc(C)s1 (configuration not stated)	–	4.16%
Cn1nc(-c2ccc(Cl)cc2)c2cc(C(=O)NCc3ccco3)sc21	25.9 µM (active)	–
COC(=O)[C@]1(Cc2ccccc2)N[C@H](CN(C)S(=O)(=O)c2ccc(OC(F)(F)F)cc2)[C@@H]2C(=O)N(Cc3ccccc3)C(=O)[C@@H]21	–	1.29%
Cc1cccc2nc(CSc3nc4[nH]ncc4c(=O)n3-c3cccc(Cl)c3)cc(=O)n12	20.6 µM (active)	–
C=CCC[C@@H](Cc1ccc(F)cc1)C(=O)O[C@H](CNC(=O)[C@H](CC=C)CC(=O)N(CCO)Cc1ccccc1)c1ccccc1	20.6 µM (active)	–
O=C(CN1CCCCCC1)N1c2ccccc2Sc2ccc(C(F)(F)F)cc21	–	-11.8%
CCC(C)(C)n1nnnc1C(c1cccs1)N1CCN(Cc2ccccc2)CC1 (configuration not stated)	–	-3.91%
CCOC(=O)N1CCN(C(=O)c2ccc3c(=O)n(CCc4ccc(OC)c(OC)c4)c(=O)[nH]c3c2)CC1	–	-21.5%
O=S(=O)(NCC1CN(S(=O)(=O)c2ccc3c(c2)OCCO3)C1)c1c(F)cccc1F	–	19.5%
O=C(NCCc1ccccn1)c1cccnc1Oc1ccc(Cl)cc1	–	-2.16%
CN(CC(=O)Nc1ccc(F)cc1)CC(=O)N1CCCCC1	–	-11.1%
O=C(Cc1ccccc1)Nc1ccc(NC(=O)c2cccnc2)cc1	–	2.94%
Cn1c(N)c(C(=O)COC(=O)c2cccc(S(=O)(=O)N3CCOCC3)c2)c(=O)n(C)c1=O	–	-10%
COc1ccc2c(c1OC)C(=O)OC2Nc1nc(-c2ccccc2)cs1 (configuration not stated)	9.2 µM (active)	–

SMILES	Potency	activity change, negative = inhibition
Cc1cc(C(=O)OC(C)C(=O)Nc2cccc(S(=O)(=O)N3CCOCC3)c2)c(C)o1 (configuration not stated)	–	-16.8%
CCS(=O)(=O)Nc1ccc(C2=NN(S(=O)(=O)c3ccc(F)cc3)C(c3ccco3)C2)cc1 (configuration not stated)	20.6 µM (active)	–
CCOC(=O)C1=C(C)N=c2s/c(=C\C(=O)OC)c(=O)n2C1c1ccc(OC)cc1 (configuration not stated)	–	7.84%
COC(=O)C1CCN(C(=O)NC2CC(=O)N(c3ccc4c(c3)OCCO4)C2)CC1 (configuration not stated)	–	5.95%
O=C(NCc1ccccc1)c1ccc(S(=O)(=O)Nc2cccc(C(F)(F)F)c2)cc1	13 µM (active)	–
O=C(CN1CCN(S(=O)(=O)/C=C/c2ccccc2)CC1)Nc1ccc(N2CCOCC2)cc1	–	12.1%
CC1CC(=NNC(=O)C2COc3ccccc3O2)CC(C)(C)C1 (configuration not stated)	–	25.5%
COc1ccc(NC(=O)CN(C)C(=O)c2cccc(S(=O)(=O)N3CCN(c4ccccc4)CC3)c2)cc1	–	-24.7%
CN(C(=O)CSc1nnc(-c2ccc3c(c2)OCO3)o1)C1CCS(=O)(=O)C1 (configuration not stated)	–	5.71%
COC(=O)[C@]1(S(=O)(=O)c2ccccc2)C[C@@H]2ON=C(c3ccc(OC)cc3)[C@@H]2C1	–	3.37%
Cc1csc(SCC(=O)N(c2ccccc2)C(C)C)n1	–	2.12%
COc1ccc(S(=O)(=O)N2CCN(C)CC2)c(C)c1	–	5.66%
COc1cccc(N(CC(=O)NC2CCCC2)C(=O)Cn2nnc(-c3ccc(C)o3)n2)c1	–	9.25%
COc1ccc(-c2[nH]nc3c2C(c2ccncc2)C(C#N)=C(N)O3)cc1 (configuration not stated)	–	0.962%
O=C(NCCN1CCOCC1)c1cccc(S(=O)(=O)Nc2ccc(F)cc2)c1	–	4.32%
O=C(NCC(F)(F)F)Nc1nnc(C(F)(F)F)s1	18.4 µM (active)	–
CCNS(=O)(=O)c1ccc(CCC(=O)N2CCN(c3cc(Cl)ccc3C)CC2)cc1	11.6 µM (active)	–
O=C(CSc1ncnc2sccc12)NC1CCS(=O)(=O)C1 (configuration not stated)	–	6.81%
COc1ccc2nc(/N=C(\N)NC(=O)Nc3ccccc3)nc(C)c2c1	–	-16.6%
C=CC[C@@H](CC(=O)N[C@@H](CO)Cc1ccccc1)C(=O)NCCOC(=O)[C@@H](CC=C)CC(=O)OC(C)(C)C	–	17.7%
CC(=O)NCC(=O)N1CCCC(C(=O)c2ccc3c4c(cccc24)CC3)C1 (configuration not stated)	–	-5.67%

SMILES	Potency	activity change, negative = inhibition
O=c1ccc2cc(S(=O)(=O)Nc3ccccc3F)ccc2o1	–	3.06%
COc1ccc(S(=O)(=O)N2CCOC23CCN(S(=O)(=O)c2ccc([N+](=O)[O-])cc2)CC3)cc1	–	9.51%
CC(Oc1ccccc1)C(=O)Nc1oc(-c2ccco2)c(-c2ccco2)c1C#N (configuration not stated)	–	-0.938%
Cn1cccc1/C=N/NC(=O)CNc1cccc2ccccc12	13 µM (active)	–
COc1ccc(NC(=O)CN(Cc2ccccc2)S(C)(=O)=O)cc1OC	–	0.322%
Cc1ccc(F)cc1NC(=O)N1CCCN(c2ccc(C(F)(F)F)cn2)CC1	5.17 µM (active)	–
CCc1ccc(NC(=O)CSc2nnc(-c3cnccn3)n2Cc2ccco2)cc1	–	-6.25%
COc1ccc(C(=O)NCc2ccc(Cl)cc2)cc1S(=O)(=O)N1CCCC1	–	-24.7%
O=C(Nc1ccc(N2CCOCC2)c(Cl)c1)c1ccc(S(=O)(=O)N2CCOCC2)cc1	–	-11.2%
COc1ccc(NS(=O)(=O)c2cc(NC(=O)/C=C/c3cc(OC)c(OC)c(OC)c3)ccc2N2CCCCC2)cc1	–	13.2%
OC(COc1ccccc1)Cn1cc(Br)cn1 (configuration not stated)	–	11.2%
Cc1cc(C)c2cc(CN(Cc3nnnn3Cc3ccc(F)cc3)C3CCCC3)c(=O)[nH]c2c1	–	4.9%
O=C(c1ccc(S(=O)(=O)N2CCCC2)cc1)N1CCN(c2ccccc2F)CC1	–	13.3%
CCN(CC(=O)Nc1ccc(OC)cc1)C(=O)c1ccc(Cl)c(S(=O)(=O)N2CCCC2)c1	–	-8.47%
O=C(O)C(NS(=O)(=O)c1cccc2nsnc12)c1ccccc1 (configuration not stated)	–	-7.45%
CC(C)(C)CC(C)(C)NCC(O)COCCOc1ccc(Br)cc1 (configuration not stated)	23.1 µM (active)	–
O=C(Nc1ccc(S(=O)(=O)N2CCCCC2)cc1)c1cnccn1	–	-7.35%
CC(C)(C)c1ccc(C(=O)N2CCN(CCNC(=O)C(=O)Nc3ccc(F)cc3)CC2)cc1	–	-5.49%
CCC(=O)Nc1ccccc1N1CCN(S(C)(=O)=O)CC1	–	8.38%
CC(C)(C)OC(=O)C[C@H]1C/C=C\C[C@@H](CC(=O)N[C@H](CO)Cc2ccccc2)C(=O)NC[C@@H](c2ccccc2)OC1=O	–	-14.6%
